PNC assembly inh – High Content Assay for Compounds that inhibit the Assembly of the Perinucleolar Compartment | PC3M PTB-GFP, PNC prevalence imaging, 16 h; hits give low values | activity change (PNC), negative = inhibition, % at 10 µM | actives 3.1% (n = 140,000);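 active = readout at or below -70, meaning at least 70% loss of cells showing the perinucleolar compartment, a nuclear body marking cancer cells; inconclusive = readout between -30 and a set limit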;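 note: plate controls were DMSO wells for no effect and camptothecin positive control wells for full effect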
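Read-out is percentage of cells bearing a perinucleolar compartment, from automated 20x imaging of fixed, Hoechst-stained PC3M PTB-GFP cells. Cells were seeded 4 h, then exposed 16 h to compound (23 nl of library stock) in duplicate plates.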
IMPase inh – qHTS Assay for Identifying the Cell-Membrane Permeable IMPase Inhibitors; 120,000 tested, under 10 active; Inositol monophosphatase 1 (Rattus norvegicus), P97697; CHO-M1 cells, IP1 accumulation, HTRF TR-FRET ratio; inhibition (IP1 accumulation), % at 46.1 µM; active = well fitted curve in the direction sought with a large enough effect in the signal ratio, not every such curve was filed as active; inconclusive = small, poorly fitted or top-dose-only effect, or a change in a side signal; inactive = no such curve, though single readings can be large or run the other way; the % refers to the signal ratio;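 note: cells stimulated with carbachol in lithium chloride buffer; plate controls were DMSO basal wells for no effect and reference inhibitor wells for full effect; higher means more IMPase inhibition seen as more IP1 and lower FRET ratio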
Target sequence (P97697 whole entry, looked up): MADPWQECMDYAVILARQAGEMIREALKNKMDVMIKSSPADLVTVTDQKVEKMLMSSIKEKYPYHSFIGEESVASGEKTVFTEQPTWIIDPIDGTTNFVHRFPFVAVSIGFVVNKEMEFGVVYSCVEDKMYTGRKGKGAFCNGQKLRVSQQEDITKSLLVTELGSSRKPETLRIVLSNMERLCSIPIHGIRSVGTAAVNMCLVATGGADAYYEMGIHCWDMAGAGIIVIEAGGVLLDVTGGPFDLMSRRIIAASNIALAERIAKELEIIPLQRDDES
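Cellular IMPase inhibition is scored as a rise in cytosolic IP1, detected by competitive TR-FRET between d2-labelled IP1 and a europium anti-IP1 antibody. M1-expressing CHO cells were stimulated with carbachol for 30 min at 37C, with lithium (50 mM LiCl) present in the buffer.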
IMPase Li inh – qHTS Assay for Identifying the Cell-Membrane Permeable IMPase Inhibitors: Potentiation with Lithium | actives 0.35% (n = 210,000) | CHO-M1 cells, IP1 TR-FRET (IP-One), carbachol + lithium | AID 1457, 2008 | Potency, µM (top dose mostly 59.4 µM), without a hit: top-dose activity, negative = IMPase inhibition, hits mostly inhibitors; active = well fitted curve in the direction sought with a large enough effect; inconclusive = small, poorly fitted or top-dose-only effect, or another doubt; inactive = no such curve, though single readings can be large; an effect the other way counts as inactive or inconclusive;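 note: IP1 builds up when IMPase is blocked and the TR-FRET signal falls; potency is the fitted concentration of half-maximal effect; plate controls were basal vehicle for no effect and high inhibitor control for full effect; nearly all actives have a fitted effect of over 50% in size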
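Steps: plate 2000 CHO-M1 cells per well and culture 16–30 h; add compound and lithium; incubate 30 min, 37C; add d2-IP1 tracer and Eu cryptate anti-IP1 antibody in lysis buffer; read after 10 min at room temperature.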
NPSR antagonist – qHTS Assay for Antagonists of the Neuropeptide S Receptor: cAMP Signal Transduction; Q6W5P4; CHO-NPSR cells, cAMP TR-FRET, antagonist mode; Potency, µM (doses to about 38.3 µM), for inactives: at the top dose activity change, negative = inhibition, hits mostly inhibitors; actives 1% (n = 220,000); AID 1461, 2008; active = well fitted curve in the direction sought with a large enough effect; inconclusive = small, poorly fitted or top-dose-only effect, or another doubt; inactive = no such curve, though single readings can be large; an effect the other way counts as inactive or inconclusive; note: potency is the fitted concentration of half-maximal effect; nearly all actives have a fitted effect of over 50% in size
ALDH1A1 block – qHTS Assay for Inhibitors of Aldehyde Dehydrogenase 1 (ALDH1A1). actives 7.3% (n = 220,000). Aldehyde dehydrogenase 1A1 (Homo sapiens), P00352. Potency, µM (series often up to 75.3 µM), for the others: top-dose activity, negative = inhibition, hits mostly inhibitors. AID 1030, 2008. Purified ALDH1A1, NADH fluorescence, propionaldehyde substrate;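 note: potency is the fitted concentration of half-maximal effect; plate controls were no enzyme wells and a reference inhibitor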
HPGD inh – qHTS Assay for Inhibitors of HPGD (15-Hydroxyprostaglandin Dehydrogenase); purified HPGD, NADH fluorescence kinetic, PGE2 substrate; actives 4.3% (n = 150,000); Potency, µM, for inactives: at the highest dose activity change, negative = inhibition, usual class: inhibitors; 15-hydroxyprostaglandin dehydrogenase [NAD(+)] (Homo sapiens), P15428; note: potency is the fitted concentration of half-maximal effect
Target sequence (P15428 whole entry, looked up): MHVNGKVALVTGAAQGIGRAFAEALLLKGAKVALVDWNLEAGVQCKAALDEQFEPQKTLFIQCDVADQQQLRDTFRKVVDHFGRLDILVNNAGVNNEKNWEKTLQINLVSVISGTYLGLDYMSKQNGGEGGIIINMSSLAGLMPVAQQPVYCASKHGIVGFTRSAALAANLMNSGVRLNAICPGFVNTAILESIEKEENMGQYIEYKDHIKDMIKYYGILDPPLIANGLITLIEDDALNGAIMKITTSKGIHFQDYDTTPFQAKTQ
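NADH formation kinetics: reaction with 30 uM PGE2 and 1 mM NAD+ (final), 20 nM enzyme, Tris-HCl pH 8 with Tween 20, after 15 min compound preincubation at room temperature. Fluorescence change, last versus first of five reads.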
* hit, by the source's call; ? = inconclusive; . = no result shown; ! = not active in a repeat; [ ] = dose if it differs, or a comment. Compounds with a hit are over-represented: about 11% of the library has one in this group of screens. Unless noted, calls come from the whole dose curve; as a rule, active = well fitted inhibition curve with a large enough effect (not every such curve was filed as active); inconclusive = small, poorly fitted or top-dose-only effect, or another doubt; inactive = no such curve, though single readings can be large or run the other way. Unless noted, % is set by controls: 0 for no effect and ±100 for the full control effect.

SMILES	PNC assembly inh	IMPase inh	IMPase Li inh	NPSR antagonist	ALDH1A1 block	HPGD inh
CCOc1ccc(C(C)=O)cc1CSc1nnc(N)s1	.	.	2%	2%	-3%	.
CSc1nc(-c2ccccc2)c(C#N)c(=O)n1C	.	.	-3%	-14%	?	.
COc1ccc(CCNC(=O)Cn2c(=O)n(-c3ccc(F)cc3F)c(=O)c3sccc32)cc1OC	.	.	-4%	-12%	?	.
C/C(=N\OCc1cccc(C(=O)O)c1)c1ccc(Cl)cc1	.	.	.	9%	.	.
Cc1cccc(CCNS(=O)(=O)c2ccc3c(c2)n(C)c(=O)c(=O)n3C)c1	34	0	0%[38.3 µM]	-11%[46.1 µM]	?	-21%
C/C(=N\NC(=O)c1ccccc1-n1cccc1)C1CC1	39	-4	0%	15%	4µM*	-15%
N#C/C(=C/c1ccc(N2CCCC2)c([N+](=O)[O-])c1)c1nc2ccccc2[nH]1	55	6	22%[38.3 µM]	-8%[46.1 µM]	?	-17%
CCc1nnc(NC(=O)CSc2ccc(-c3cccs3)nn2)s1	.	.	4µM*	-10%	-4%	.
O=C(Cn1nc(-c2ccc(F)cc2)ccc1=O)Nc1ccc(C(=O)NC2CC2)cc1	37	4	-1%[38.3 µM]	-7%[46.1 µM]	5%	28µM*
c1cncc(-c2nnc3n2CCC3)c1	10	5	-11%[38.3 µM]	1%[46.1 µM]	7%	-5%
CC(C)(C)Cn1c(=O)[nH]c(=O)c2cc([N+](=O)[O-])cnc21	-114*	.	-1%	-3%	-1%	-18%
Nc1cc(S(=O)(=O)O)ccc1O	.	.	26%	.	?	-6%
Cc1cccc(Cc2c(C)nc3nc(SCC(=O)NCc4ccco4)nn3c2C)c1	20	0	3%[38.3 µM]	-29%[46.1 µM]	25µM*	16µM*
O=C(CSc1nnnn1-c1ccccc1)NCc1cccs1	-23	-1	1%[38.3 µM]	-8%[46.1 µM]	-12%	2%
CCN(Cc1ccccc1)S(=O)(=O)c1cc(C(=O)NCCCN(C)C)ccc1OC	.	.	18%	-6%	0%	.
O=C(NCCc1nc2ccccc2[nH]1)/C(=C/c1ccco1)NC(=O)c1ccco1	?	.	-4%	7%	?	-14%
Cc1ccsc1/C=N/Nc1nc2ccccc2[nH]1	96	1	5%	-58%	2%	-11%
CCc1ccc2c(c1)C(c1ccc(N3CCOCC3)cc1)=NNC(c1ccncc1)=N2	.	.	9%	-28%	7%	.
Cc1ccccc1-n1c(C)nnc1SCC(=O)N1CCc2ccccc2C1	-107*	.	6%	12%	-6%	-30%
O=C1c2ccccc2C(=O)N1CCCCSc1nc2ccccc2o1	0	-3	41%[38.3 µM]	-14%[46.1 µM]	?	25µM*
CCCC(=O)N1CCN(c2ccc(NC(=S)NC(=O)c3cccc(C)c3)cc2)CC1	.	.	18%	-5%	20µM*	.
COc1ccccc1/C=C/C=N/n1c(-c2ccc(F)cc2)n[nH]c1=S	.	.	.	19%	?	.
COc1cc(/C=N/Nc2ccc(C(F)(F)F)cn2)ccc1O	.	.	4%	-18%	-2%	.
COc1ccc(CCNCC(=O)Nc2ccc(C)c(S(=O)(=O)N(C)C)c2)cc1OC	.	.	.	-16%	16µM*	.
CCCCC/C=C\C/C=C\CCCCCCCC(=O)O	.	.	-12%	.	18µM*!	8.9µM*!
CCC(C(=O)Nc1ccc(OC)c(Cl)c1)c1ccccc1 (configuration not stated)	-28	.	14%	12%	-14%	-6%

High-throughput results as filed in PubChem.
